Consider 14 compounds from PubChem BioAssay (NCATS).

The target of test [1] is Peroxisome proliferator-activated receptor gamma (Homo sapiens) (UniProt P37231). Kind of test: qHTS assay for small molecule antagonists of peroxisome proliferator-activated receptor gamma signaling (AID 588537; active means well fitted inhibition curve with a large enough effect in the signal ratio, with a control signal flat, not every such curve was filed as active; the % refers to the signal ratio; further: potency means the concentration at half of the fitted maximal effect;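 on activity, negative = inhibition: reporter cells co-stimulated with 50 nM rosiglitazone agonist during compound treatment; % of control where 0% means no effect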). In outline: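 Fluorescence at 460 and 530 nm (405 nm excitation) reported beta-lactamase cleavage of CCF4 after 2 h room-temperature loading. HEK293 reporter cells in 1% charcoal/dextran-treated FBS had received compound and rosiglitazone for 16 h.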

The nature of test [2]: qHTS assay for small molecule agonists of the antioxidant response element (ARE) signaling pathway (AID 651741; active means well fitted activation curve with a large enough effect in the signal ratio; the % refers to the signal ratio; further: potency means the concentration at half of the fitted maximal effect; on activation: % of control where 0% means no effect). A digest of the protocol:
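Stably integrated ARE-beta-lactamase reporter HepG2 cells; 16 h compound incubation, 37 C; LiveBLAzer FRET substrate 2 h at room temperature; fluorescence intensity.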

A short description of test [3]: qHTS assay for small molecule activators of the nuclear factor-kappa B (NF-kB) signaling pathway (AID 651749; active means well fitted activation curve with a large enough effect in the signal ratio; the % refers to the signal ratio; further: % of control where 0% means no effect). The conditions noted are these: NF-kB-bla ME-180 cells, beta-lactamase FRET ratio, 16 h; active compounds read high. A digest of the protocol: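 In this qHTS format, compounds acting as activators increase NF-kB-driven beta-lactamase in ME-180 cells, measured as disrupted FRET after 16 hr exposure at 37C and 5% CO2.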

In test [4] the target is ATP-dependent 6-phosphofructokinase (Trypanosoma brucei brucei) (UniProt O15648). Kind of test: qHTS Assay to Find Inhibitors of T. brucei phosphofructokinase: hit validation (AID 492961).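 Further: luminescence reports ADP formed as PFK phosphorylates fructose-6-phosphate with ATP; on the % scale 0 is the no-effect control and ±100 the full control effect.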 A digest of the protocol:
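Compounds titrated; %activity normalized to 0x and 1x enzyme controls, curve-fitted. Readout: ADP-Glo luminescence after 45 min room-temperature reaction of 1.25 nM PFK, 0.1 mM ATP, 0.5 mM F6P, pH 8.0.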

Test [5] can be described thus: qHTS profiling for inhibitors of Plasmodium falciparum proliferation (AID 504749). Further: potency means the concentration at half of the fitted maximal effect.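 On activity, negative = inhibition: 0% = DMSO vehicle and full inhibition = artemisinin control.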 On all read-outs here: nearly all actives have a fitted effect of over 60% in size. As to conditions: P. falciparum in erythrocytes, SYBR Green DNA, 72 h; for activity, negative = inhibition: at 28.7 µM (top of the series). In outline: (§1)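 Each compound contacts P. falciparum-infected red blood cells for 72 h at 37 C; lysis buffer (Tris, EDTA, saponin, Triton X, SYBR Green I) is added and fluorescence measured next morning; values normalized to controls.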

The test system of test [6] is 7G8. Described as above. The conditions noted are these: P. falciparum in erythrocytes, SYBR Green DNA, 72 h; series mostly up to 28.7 µM. A digest of the protocol: as §1
The subject of test [7] is AS120. Described as above. As to conditions: P. falciparum in erythrocytes, SYBR Green DNA, 72 h; series mostly up to 28.7 µM. A digest of the protocol: as §1
Test [8] relates to ATS189. Described as above. The conditions noted are these: P. falciparum in erythrocytes, SYBR Green DNA, 72 h; series mostly up to 28.7 µM. A digest of the protocol:
as §1

In test [9] the test system is CP191. The description is as above. As to conditions: P. falciparum in erythrocytes, SYBR Green DNA, 72 h; series mostly up to 28.7 µM. In outline: as §1
Test [10] concerns CP237. The test is described as above. The conditions noted are these: P. falciparum in erythrocytes, SYBR Green DNA, 72 h; series mostly up to 28.7 µM. A digest of the protocol: as §1
In test [11] the test system is CP266. The description is as above. As to conditions: P. falciparum in erythrocytes, SYBR Green DNA, 72 h; series mostly up to 28.7 µM. A digest of the protocol:
as §1

Test [12] has as its system Dd2. The description is as above. As to conditions: P. falciparum in erythrocytes, SYBR Green DNA, 72 h; series mostly up to 28.7 µM. In outline: as §1
The test system of test [13] is GB4. The test is described as above. As to conditions: P. falciparum in erythrocytes, SYBR Green DNA, 72 h; series mostly up to 28.7 µM. A digest of the protocol: as §1
Test [14] deals with HB3. The test is described as above. The conditions noted are these: P. falciparum in erythrocytes, SYBR Green DNA, 72 h; series mostly up to 28.7 µM. A digest of the protocol: as §1
Test [15] has as its system P94_40. The test is described as above. As to conditions: P. falciparum in erythrocytes, SYBR Green DNA, 72 h; series mostly up to 28.7 µM. In outline: as §1
Test [16] concerns TAB109. The description is as above. As to conditions: P. falciparum in erythrocytes, SYBR Green DNA, 72 h; series mostly up to 28.7 µM. A digest of the protocol: as §1
Test [17] concerns TAB113. The description is as above. The conditions noted are these: P. falciparum in erythrocytes, SYBR Green DNA, 72 h; series mostly up to 28.7 µM. A digest of the protocol: as §1
Test [18] can be described thus: NFAT Signaling Pathway (AID 444; active means well fitted curve in either direction with a large enough effect, not every such curve was filed as active;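 further: carbachol stimulus at about its EC50 of 1 µM final; on the % scale 0 is the no-effect control and ±100 the full control effect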). The conditions noted are these: Jurkat NFAT-bla M1, carbachol, beta-lactamase ratio, 5 h; at 17.2 µM (top of the series) unless noted. A digest of the protocol:
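Jurkat cells with NFAT-driven β-lactamase reporter and co-expressed M1 receptor, stimulated with carbachol (final 1 uM, ~EC50), compound titration, 5 h at 37 °C. CCF4 loaded 1 h at RT; 460/530 nm ratio gave %activity and AC50.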

A short description of test [19]: Stat Signaling Pathway (AID 446; active means well fitted curve in either direction with a large enough effect, not every such curve was filed as active;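 further: ME-180 cervical cancer cells given 40 pM IL-6 alongside compound; SIE-controlled beta-lactamase reporter measured as 460/530 nm FRET emission ratio; on the % scale 0 is the no-effect control and ±100 the full control effect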). The conditions noted are these: ME-180 (cervical carcinoma) SIE beta-lactamase reporter, IL-6 stimulated, 5 h; at 17.2 µM (top of the series) unless noted. A digest of the protocol:
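Normalization used AC90 stimulation (300 pM IL-6) and AC90 inhibition (125 nM pan-JAK inhibitor at 40 pM IL-6). The underlying signal is SIE-driven beta-lactamase in ME-180 cells after 5 h IL-6 exposure with compound.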

In test [20] the target is Glucocorticoid receptor (Homo sapiens) (UniProt P04150). Kind of test: GR-GFP Redistribution (AID 450;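 active means compounds whose dose series gives a full or clear partial fitted curve of increased nuclear translocation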; further: potency means the concentration at half of the fitted maximal effect).

Several values for one entry are separate records, joined by “and”; a condition that tells them apart may be missing. Equal entries are not always repeated. Values without a mark were called inactive. Records with an inconclusive call do not appear. Activity calls are given as the source filed them. Unless noted, the call rests on the fitted dose curve; in most records, active means well fitted curve in the direction sought with a large enough effect; inconclusive means small, poorly fitted or top-dose-only effect, or another doubt; inactive means no such curve, though single readings can be large; an effect the other way counts as inactive or inconclusive. A value given as a limit tells only on which side of the number the result lay.

Chain of Peroxisome proliferator-activated receptor gamma (Homo sapiens) (P37231 whole entry, looked up): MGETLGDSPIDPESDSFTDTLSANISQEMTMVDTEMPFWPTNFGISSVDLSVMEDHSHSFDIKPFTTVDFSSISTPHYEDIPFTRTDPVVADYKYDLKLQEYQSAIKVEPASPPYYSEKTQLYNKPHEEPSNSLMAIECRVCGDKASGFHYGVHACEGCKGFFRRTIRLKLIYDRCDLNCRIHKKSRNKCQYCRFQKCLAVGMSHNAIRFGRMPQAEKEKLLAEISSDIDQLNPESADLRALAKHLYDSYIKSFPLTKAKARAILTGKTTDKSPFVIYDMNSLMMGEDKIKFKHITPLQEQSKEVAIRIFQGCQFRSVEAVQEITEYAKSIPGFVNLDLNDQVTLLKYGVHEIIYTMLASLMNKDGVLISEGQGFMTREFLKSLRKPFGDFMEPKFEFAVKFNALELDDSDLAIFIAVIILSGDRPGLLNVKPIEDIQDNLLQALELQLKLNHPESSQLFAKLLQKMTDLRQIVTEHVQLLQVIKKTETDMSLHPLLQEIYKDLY
Chain of Glucocorticoid receptor (Homo sapiens) (P04150 whole entry, looked up): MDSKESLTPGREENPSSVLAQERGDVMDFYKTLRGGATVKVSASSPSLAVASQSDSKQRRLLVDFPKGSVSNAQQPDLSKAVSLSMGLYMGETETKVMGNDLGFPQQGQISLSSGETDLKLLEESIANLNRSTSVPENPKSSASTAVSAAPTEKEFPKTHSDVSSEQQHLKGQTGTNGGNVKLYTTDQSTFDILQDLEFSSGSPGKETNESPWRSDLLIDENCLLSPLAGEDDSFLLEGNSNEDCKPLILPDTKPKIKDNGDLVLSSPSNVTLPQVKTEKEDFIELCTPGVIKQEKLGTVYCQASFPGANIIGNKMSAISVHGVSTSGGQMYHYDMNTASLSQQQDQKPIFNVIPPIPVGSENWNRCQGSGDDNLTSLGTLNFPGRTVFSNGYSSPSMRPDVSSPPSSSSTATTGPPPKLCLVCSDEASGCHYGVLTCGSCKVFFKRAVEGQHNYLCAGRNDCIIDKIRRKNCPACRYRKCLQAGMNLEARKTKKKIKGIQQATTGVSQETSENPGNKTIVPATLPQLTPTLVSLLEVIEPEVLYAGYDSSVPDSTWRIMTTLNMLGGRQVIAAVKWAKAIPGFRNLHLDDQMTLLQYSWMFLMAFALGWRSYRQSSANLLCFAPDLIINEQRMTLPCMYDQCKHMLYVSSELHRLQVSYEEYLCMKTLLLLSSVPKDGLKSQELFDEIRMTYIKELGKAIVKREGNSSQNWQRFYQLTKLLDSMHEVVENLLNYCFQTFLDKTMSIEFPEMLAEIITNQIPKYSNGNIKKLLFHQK
Chain of ATP-dependent 6-phosphofructokinase (Trypanosoma brucei brucei) (O15648 whole entry, looked up): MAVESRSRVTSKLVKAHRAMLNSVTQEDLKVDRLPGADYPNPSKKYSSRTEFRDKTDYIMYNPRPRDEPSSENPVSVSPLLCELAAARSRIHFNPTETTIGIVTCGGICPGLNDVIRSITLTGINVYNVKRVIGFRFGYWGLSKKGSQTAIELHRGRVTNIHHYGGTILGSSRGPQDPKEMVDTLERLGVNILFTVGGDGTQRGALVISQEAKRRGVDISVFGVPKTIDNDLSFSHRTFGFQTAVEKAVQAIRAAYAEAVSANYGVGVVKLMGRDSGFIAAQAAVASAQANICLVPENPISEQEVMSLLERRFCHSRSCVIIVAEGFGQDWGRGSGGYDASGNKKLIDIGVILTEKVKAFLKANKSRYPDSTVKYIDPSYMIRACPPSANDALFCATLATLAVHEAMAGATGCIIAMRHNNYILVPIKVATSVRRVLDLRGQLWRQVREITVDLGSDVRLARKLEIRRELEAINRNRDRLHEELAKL

`Cc1cc(O)c(C(C)(C)C)cc1Sc1cc(C(C)(C)C)c(O)cc1C`: in test [1], the Potency was 39.8 µM (active) and 25.1 µM (active).

For the compound `CCCCCC/C(C=O)=C\c1ccccc1`, the Potency entry in test [2] was “inactive”. In addition, the activation in [3] was -0.556%.

Regarding `CO[C@H]1/C=C/O[C@@]2(C)Oc3c(C)c(O)c4c(O)c(c5c(c4c3C2=O)NC2(CCN(CC(C)C)CC2)N=5)=NC(=O)/C(C)=C\C=C\[C@H](C)[C@H](O)[C@@H](C)[C@@H](O)[C@@H](C)[C@H](OC(C)=O)[C@@H]1C`, the Potency result in test [4] and in test [11] was “inactive” throughout. Further, the Potency was 4.47 µM (active) in [5] (parasite line B); 7.08 µM (active) in test [6]; 12.6 µM (active) in test [7]; 5.01 µM (active) in test [8]; 8.91 µM (active) in [9]; 10 µM (active) in test [10]. For the same compound, the Potency in test [12] is 7.94 µM (active); in test [13] it was 12 µM (active); in test [14], 11.2 µM (active); in [15] it was 8.91 µM (active); in test [16] it was 11.2 µM (active); in test [17], 7.94 µM (active).

As to `Cc1ccc(S(=O)(=O)Oc2ccc(N=Nc3ccc(-c4ccc(N=Nc5c(O)ccc6cc(S(=O)(=O)O)cc(S(=O)(=O)O)c56)c(C)c4)cc3C)cc2)cc1`, the activation in [3] was -0.0057%.

For `Cc1cc(OCCN2CCCCC2)nc2ccccc12`, in test [18], the activity change, negative = inhibition was -29.3%. Moreover, in [19], the activity, negative = inhibition was 9.41%. Moreover, the Potency in test [20] is > 20.6 µM.

With `CN(C)c1ccc(C2(c3ccc(N(C)C)cc3)OC(=O)c3cc(N(C)C)ccc32)cc1`, the Potency result in test [1] is “inactive”.

Take `O=Cc1ccc(Cl)c(Cl)c1`: the activation in test [3] was -0.954%.

For the compound `ClC1=C(Cl)C(Cl)(Cl)C(Cl)=C1Cl`, the Potency result in test [1] was “inactive”. For the same compound, the activation in test [3] is -0.183% and -0.468%.

With `Cc1cc(N/C=C/C(=O)c2cccc3ccccc23)no1`, the activity change, negative = inhibition in test [18] was -3.82%. In test [19], the activity, negative = inhibition is -10.2%. In addition, the Potency in test [20] is > 20.6 µM.

On to `CNc1ccc(O)cc1`, for which the Potency in test [2] was 13.3 µM (active). Also, in test [3], the activation was -0.994%.

On to `COC(=O)c1ccccc1NC(=O)CSc1nnc(-c2ccncc2)o1`, for which the activity change, negative = inhibition in [18] is 4.54%. For the same compound, the activity, negative = inhibition in [19] is 0.0286%. In addition, the Potency in [20] was > 20.6 µM.

Consider `CCOc1cc2nc(-c3ccc(OC)c(OC)c3)nc(N3CCOCC3)c2cc1OC`, for which, in test [18], the activity change, negative = inhibition is -10.2%. Further, the activity, negative = inhibition in test [19] was -21.5%.

For the compound `CN1[C@H]2CC(OC(=O)[C@H](CO)c3ccccc3)C[C@H]1[C@H]1O[C@H]12` (some centres not stated), the Potency result in [4], in [2], in test [6], in [7], in test [8] and in test [9] was “inactive” each time. For the same compound, the Potency entry in test [10], in test [11], in test [12], in test [13], in test [14] and in test [15] was “inactive” in each case. In addition, the Potency entry in [16] and in test [17] was “inactive” throughout. Also, the activity, negative = inhibition in test [5] (parasite line A) was 1.25%; in test [5] (parasite line B) it was -7.4%.

As to `Cc1cccc(O)c1C`, the Potency result in test [1] is “inactive”.
